This is part of a sample that, as a whole, favours compounds with a hit. Of some 83,000 tested, about 20% had one in any assay.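 For each line, cells grew in 96-well plates with the test compound present at a single concentration for 48 hours.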 Unmarked numbers belong to inactive results. Activity calls are given as the source filed them. The calls were made as follows: active = growth percent below 10; inactive = the rest.
What was measured:
Assay in all cases: NCI-60 one-dose screen, 48 h (100 = growth as untreated, 0 = no growth, -100 = all killed)
Details in all cases: 10 µM unless noted
NCI-H23 lung = test system: NCI-H23 lung
NCI-H226 lung = test system: NCI-H226 lung
NCI-H322M lung = test system: NCI-H322M lung
HOP-62 NSCLC = test system: HOP-62 NSCLC
NCI-H460 lung = test system: NCI-H460 lung
HOP-92 NSCLC = test system: HOP-92 NSCLC
NCI-H522 lung = test system: NCI-H522 lung
A549/ATCC NSCLC = test system: A549/ATCC NSCLC
786-0 renal = test system: 786-0 renal
COLO 205 colon = test system: COLO 205 colon
DU-145 prostate = test system: DU-145 prostate
K-562 leukemia = test system: K-562 leukemia
MALME-3M melanoma = test system: MALME-3M melanoma
MDA-MB-231 breast = test system: MDA-MB-231 breast
RXF 393 renal = test system: RXF 393 renal
SF-268 CNS = test system: SF-268 CNS
SF-295 CNS = test system: SF-295 CNS
SF-539 CNS = test system: SF-539 CNS
UACC-257 melanoma = test system: UACC-257 melanoma
M14 melanoma = test system: M14 melanoma

SMILES	growth (NCI-H23 lung)	growth (NCI-H226 lung)	growth (NCI-H322M lung)	growth (HOP-62 NSCLC)	growth (NCI-H460 lung)	growth (HOP-92 NSCLC)	growth (NCI-H522 lung)	growth (A549/ATCC NSCLC)	growth (786-0 renal)	growth (COLO 205 colon)	growth (DU-145 prostate)	growth (K-562 leukemia)	growth (MALME-3M melanoma)	growth (MDA-MB-231 breast)	growth (RXF 393 renal)	growth (SF-268 CNS)	growth (SF-295 CNS)	growth (SF-539 CNS)	growth (UACC-257 melanoma)	growth (M14 melanoma)
c1ccc(OCC[P+](c2ccccc2)(c2ccccc2)c2ccccc2)cc1	7.98% (active)	38.5%	59.4%	26.8%	17.1%	-5.38% (active)	-9.67% (active)	30.9%	53.2%	2.02% (active)	36.4%	17.5%	15.5%	43.6%	51%	20.9%	21.2%	32%	-4.91% (active)	32.6%
CC(C)C(=O)Nc1nc2c(s1)CCCc1ccn(S(=O)(=O)c3ccccc3)c1-2	86.8%	94%	90%	90.6%	103%	112%	70.5%	82.3%	89.9%	110%	98.8%	73.8%	114%	108%	119%	99.2%	90.6%	100%	93.7%	96.9%
COc1ccc(C(=O)NC(=O)Nc2ccc3c(c2)NC(=O)/C3=C\c2[nH]c(C)c(C(=O)O)c2C)c(F)c1	48.9%	67.1%	45%	64.9%	69.8%	63.9%	37.8%	47.6%	35%	88.6%	28.2%	62.6%	-8% (active)	63.5%	-21% (active)	65.4%	33.1%	47.8%	47.2%	17.6%
CCCN1C(=O)CSC1=Nc1ccc2cc3ccc(N=C4SCC(=O)N4CCC)cc3nc2c1	35.8%	32.2%	86.4%	47.6%	36.8%	57.1%	31.4%	41.4%	8.44% (active)	36.8%	83.7%	21.4%	33.5%	18.5%	-27.9% (active)	62.9%	23%	46%	43.9%	50.7%
CCCCCC/C=N/Nc1ccc([N+](=O)[O-])cn1	98.3%	99.1%	98.7%	87.8%	112%	104%	78.2%	90.6%	94.7%	98%	103%	96.7%	98.1%	98.7%	104%	103%	95.3%	93.7%	88.7%	90.4%
O=S(=O)(Nc1cccc2cc(OS(=O)(=O)c3ccccc3)ccc12)c1ccccc1	73.8%	74.7%	90.1%	46.3%	29.7%	57.6%	40.5%	57.1%	81.2%	51.9%	92%	25.2%	56.2%	76.4%	86.5%	74.2%	59.3%	63.4%	75.6%	40.3%
O=C(Nc1ccc(-n2ccc3c(NC(=O)c4ccccc4)nccc32)cc1)c1ccc(Cl)c(C(F)(F)F)c1	64%	69.9%	66.1%	53.9%	-67% (active)	46.5%	-0.6% (active)	-29.9% (active)	22.9%	37.2%	23.6%	-31.6% (active)	57.9%	55.8%	18.4%	28.7%	25.3%	24.1%	58.8%	31.5%
COc1ccc(OC)c(NCC(=O)n2nc(/C=C\c3ccc(O)c(OC)c3)cc2/C=C\c2ccc(O)c(OC)c2)c1	19.1%	29%	29.5%	11.8%	8.27% (active)	34.5%	-19.3% (active)	21.4%	-7.3% (active)	-46.8% (active)	22.9%	4.4% (active)	23.3%	15.7%	-49.5% (active)	23.1%	24%	0.158% (active)	30.2%	16.5%
COc1ccccc1N1CCN(CCCOc2ccc(OCCCN3CCN(c4ccccc4OC)CC3)c(C(=O)c3cc(OC)c(OC)c(OC)c3)c2)CC1	95.4%	111%	96.5%	113%	115%	94.2%	106%	109%	105%	99.5%	105%	67.6%	113%	113%	126%	110%	109%	107%	107%	108%
CN1CCN(CC(=O)N(C)c2ccc(N=C(c3ccccc3)c3c(O)[nH]c4ccc(C#N)cc34)cc2)CC1	35.5%	43.2%	37.7%	39.7%	21.2%	63.8%	45.3%	19.6%	32.4%	0.511% (active)	32.8%	11%	35.5%	42.5%	3.21% (active)	32%	18.2%	-20.2% (active)	78.5%	30.7%
COc1ccc(-n2c(-c3ccc(NC(=O)CCCl)cc3)nnc2-c2cc(OC)c(OC)c(OC)c2)cc1	54.8%	68.8%	59.4%	54.8%	7.54% (active)	46.1%	43.8%	30.2%	75.4%	8.54% (active)	22.7%	49.8%	71.4%	53.2%	8.38% (active)	78.6%	53.1%	41.5%	52.1%	59.5%
O=C(O)c1cc2ccccc2cc1Nc1ccccc1	84.6%	93.8%	108%	82.3%	91.8%	91.3%	80.6%	87.6%	101%	122%	113%	98.3%	111%	96.2%	77.7%	99.7%	104%	74.2%	4.2% (active)	96.7%
COc1cc2ncn3c(=O)c4c5c(sc4nc3c2cc1OC)CCCCC5	89.3%	74.5%	90.9%	91%	99.5%	81.9%	99.9%	104%	106%	98%	111%	97.3%	93.7%	91.7%	105%	93.7%	105%	100%	105%	106%
COC1OCC(OS(=O)(=O)c2ccc(C)cc2)C(OC(=O)c2ccccc2)C1OC(=O)c1ccccc1 (stereo not given)	68.4%	68.4%	76.6%	42.2%	17.4%	62.2%	19%	48.7%	42.1%	36.4%	66.6%	37.8%	37.3%	57.2%	49.6%	62.4%	30%	39.2%	71%	34.3%
CC(C(C(=O)N1CCCCC1)N1CCCCC1)N1CCCCC1 (stereo not given)	107%	109%	119%	96.7%	114%	112%	93.1%	94%	108%	118%	122%	94.7%	118%	112%	112%	115%	117%	116%	101%	103%
COc1ccc(-c2nn(-c3cccc(Cl)c3)cc2-c2cc(-c3ccc(Br)cc3)[nH]c(=O)c2C#N)cc1	86.8%	84%	83.9%	93.8%	48.9%	82.1%	74.7%	68.2%	102%	104%	56.5%	81.8%	69.1%	60.8%	75.3%	89.1%	99.1%	81%	93.4%	81.4%

From PubChem BioAssay (NCI)
